This assay concerns PPARa:RXRa (NR concentration 270 nM, RXRa partner concentration 90 nM). The assay is described as follows: PBM binding z-score (relative to random genomic background probes); higher = stronger binding; sequences stand for … in GC…GCGATTGACAGCGTAGAATGAAGG
The gist of the method:
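Ligand-free nuclear receptor dimers were bound for 1 h to custom Agilent 4×180K protein-binding microarrays. Detection used antibodies against each partner (one per run). Binding z-scores rest on regression-normalized fluorescence, with random background probes as the reference.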
For the sequence GATACAGGGTCAGCTAGAGGCCTGAGTATGGAAA, the PBM binding z-score was 4.25.

Take CTCGAAAGGTCGTGCTCAGGTGAGCATACCAAAC: the PBM binding z-score was 4.76.

On to CGTCCAAGGTCAAAGGTCAGTGAGGAGATGACGG, for which the PBM binding z-score was found to be 7.08.

Sequence GATGCTAGGTCAACTGATGGTCAGCTAAAGCTCG gave a PBM binding z-score of 3.62.

In turn, AGATTGAGGTTATTAAGATCAGGGAATTGCGGTC returned a PBM binding z-score of 2.42.

As to CGTCCAAGGCCAATGCTAGGTCAGTGAAAGCATT, the PBM binding z-score came out at 0.242.

As to GAAACAGGGTCAAGGCCAGAGTACGCGTATTGAT, the PBM binding z-score stood at 6.22.

In turn, CCGCCTAGGTCAGGGCCAGTATAGGAGGAACGTT yielded a PBM binding z-score of 2.15.

In turn, CCGAGTAGGTTAGGGGGCATTCAGGCAACGGTGA returned a PBM binding z-score of 4.43.

Consider ACTCGGAGGACAACGGTCAGAGCTACGCCAGTGA, for which the PBM binding z-score is -0.354.

The sequence CGTCAAAGTTCAACTAAGGTAACGTACAGCACGC showed a PBM binding z-score of 5.25.

GCGACTGGGGCATCAGCAGGTTACAATAACTTAA gave a PBM binding z-score of 1.24.

Consider TCTCGGAAGACACGAAAGGTCAGAGCTCGACATC, for which the PBM binding z-score worked out at 3.61.

Consider TCGAGAAGGTTAGTCGGGGCATTCAGCCAACATA, for which the PBM binding z-score worked out at 1.32.

AGAATGAGGTTATACGTAGATCAGGGAGGAAAGT displayed a PBM binding z-score of 3.09.

ATATGTAGGTTATCGGGCCATTCAGTTTGCGCAT came in with a PBM binding z-score of 3.22.

Sequence TATACAGGGTAAAAGGCCAGAGTACGAATGTCGA yielded a PBM binding z-score of 2.02.

CCTGCTAGGTAAATGGTCAGCTAAAGCAGCTCGC came in with a PBM binding z-score of -0.0599.

TCTAATTGGTCAAAGGTCACACACTCGAAATGCG gave a PBM binding z-score of 6.59.

TCATATAGGTTAATGCTAGGTGAAAGTCCGATCT registered a PBM binding z-score of 2.55.

In the case of TAGCCTAGGTCAGATCGGCCCAGTATACGCTATA, the PBM binding z-score worked out at 1.87.

Sequence CAAACTAGGTAACAGAGGTCAAAGTCCGTGCGTA displayed a PBM binding z-score of 5.84.

As for CCTTACGGGTCACTGACAGGTTACAGCATTTGGA, the PBM binding z-score came out at 5.01.

Sequence CCAGACAGGTGAAAAGTAACTCAGTCTGGTACGC showed a PBM binding z-score of 1.01.

In turn, ATCTCTAGGTAACCAAGATCAGTGAATGCCGAAC came in with a PBM binding z-score of 0.613.

As for CCTACTGAGCCAAAGGTCATTGATTCCAATGCTC, the PBM binding z-score was 5.53.

GCGACTGGGGCATCAGAAGGTTACCATAACTTAA showed a PBM binding z-score of 1.65.

ATCTATAGGTAACCAAGTTCAGTGAATGCCGAAC came in with a PBM binding z-score of 1.01.

CCAGACAGGTGAGAAGGCAACTCAGCCTCGATTA: the PBM binding z-score was determined as 0.376.

In turn, CCAGTCAGGTGAGAAGGTAACTCAGCCTCGATTA came in with a PBM binding z-score of 0.601.

In the case of TCGACTAGGTTAGTCGGGGCATTCAGCCAACATA, the PBM binding z-score is 0.668.

Turning to CGTCCAAGTTCAACTAAGGTAACGTAAAGCACGC, the PBM binding z-score came out at 3.15.

AATACAGGGGCACTAGGCCAGAGTAGGTACGAAT had a PBM binding z-score of 1.5.

In turn, CCTGCTAGGTCATGGACAGCTAATCTACAGTATG yielded a PBM binding z-score of 3.61.

The sequence GCTAGTTGGGCAGTAAAAGGTCACACACCGGTCG gave a PBM binding z-score of 4.28.

TCAGACGGGTGAAGGTAACTCAGGTACGCAGTCG had a PBM binding z-score of 1.02.

With ATCTCTAGGTACGACTCAGTTCAGTGAAGAACGC, the PBM binding z-score worked out at 0.0584.

As to GCGACTGGGGCATAGCAGGTTACCATAAGGTTGG, the PBM binding z-score came to 1.2.

CGTCAAAGTTCAACTAAGGTAACGTAAAGCACGC came in with a PBM binding z-score of 5.14.

TCAGACAGGTGAACGTAACTCAGGTACGCAGTCG displayed a PBM binding z-score of 1.43.
